# Reference: the supplement of paper PMC12669032
# Values joined by “and” are separate entries in the source; they are usually repeats but may differ in a detail not shown here. Identical values can stand only once.
# Assays:
# Roseburia intestinalis = experiment: growth AUC relative to DMSO control (median of replicates) (fraction); higher = more growth (less inhibition), active = hit call of the paper; details: 20 µM; 24 h
# How it was run: (§1)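 For each compound at 20 µM (1% DMSO), gut bacterial monocultures seeded at OD600 0.05 grew anaerobically in mGAM at 37 °C in round-bottom 96-well plates. Hourly OD600 readings over 24 h gave growth curves whose minimum OD was set to 0. Area under these curves was normalised to the plate median of solvent-only wells, or to row and column medians on the industrial chemical plate. Values are medians of three biological replicates grown on separate days.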
# Streptococcus salivarius = experiment: as above; details: 20 µM; 24 h
# How it was run: as §1
Compound,growth AUC (Roseburia intestinalis),growth AUC (Streptococcus salivarius)
Nc1c(Cl)cc([N+](=O)[O-])cc1Cl,0.925 (inactive),0.956 (inactive)
CNC(=O)O/N=C/C(C)(C)SC,1.03 (inactive),1.06 (inactive)
COC(=O)/C=C(/C)OP(=O)(OC)OC,1.02 (inactive) and 0.985 (inactive),0.944 (inactive) and 1 (inactive)
CCc1cccc(C)c1N(C(=O)CCl)[C@@H](C)COC,1.03 (inactive),1.02 (inactive)
CC(C)NC(=O)N1CC(=O)N(c2cc(Cl)cc(Cl)c2)C1=O,1.07 (inactive),1.05 (inactive)
Nc1c(Cl)c(F)nc(OCC(=O)O)c1Cl,1 (inactive),1 (inactive)
CCC(C)n1c(=O)[nH]c(C)c(Br)c1=O (stereo not given),0.975 (inactive),0.901 (inactive)
CC1(C)C(C=C(Cl)Cl)C1C(=O)OC(C#N)c1ccc(F)c(Oc2ccccc2)c1 (mixture of isomers),0.916 (inactive),0.974 (inactive)
CNC(=O)Oc1cc(C)c(S(C)=O)c(C)c1 (stereo not given),0.965 (inactive),1.01 (inactive)
BrCCBr,1.06 (inactive),1.01 (inactive)
CCCCN(CCCC)N=O,1 (inactive),1.01 (inactive)
Cc1ccc(NC(=O)N(C)C)cc1Cl,1.02 (inactive),1.02 (inactive)
CC(C)N1C(=O)N(c2ccccc2)CSC1=NC(C)(C)C,1.02 (inactive),0.953 (inactive)
ClC1=C(Cl)[C@]2(Cl)[C@@H]3[C@@H]4C[C@@H]([C@H]5O[C@@H]45)[C@@H]3[C@@]1(Cl)C2(Cl)Cl,1 (inactive),1.03 (inactive)
CC(CCl)OP(=O)(OC(C)CCl)OC(C)CCl (mixture of isomers),0.967 (inactive),1.01 (inactive)
O=[N+]([O-])c1cc(Cl)ccc1Cl,0.931 (inactive),0.981 (inactive)
CCCC1COC(Cn2cncn2)(c2ccc(Cl)cc2Cl)O1 (stereo not given),0.995 (inactive),0.964 (inactive)
Oc1cccc2cccnc12,1 (inactive),0.995 (inactive)

Compound,growth AUC (Roseburia intestinalis),growth AUC (Streptococcus salivarius)
COc1ncc(F)c2nc(S(=O)(=O)Nc3c(F)cccc3F)nn12,1.02 (inactive),1 (inactive)
COP(=S)(OC)Oc1ccc(SC)c(C)c1,1.03 (inactive),0.965 (inactive)
COP(=S)(OC)Oc1ccc(S(=O)(=O)N(C)C)cc1,0.971 (inactive),1.04 (inactive)
CN(C)C(CSS(=O)(=O)c1ccccc1)CSS(=O)(=O)c1ccccc1,1.02 (inactive),0.973 (inactive)
CNC1=C(c2cccc(C(F)(F)F)c2)C(=O)C(c2ccccc2)O1 (stereo not given),1.04 (inactive),0.988 (inactive)
CC1(C)CC/C(=C\c2ccc(Cl)cc2)C1(O)Cn1cncn1 (stereo not given),1.02 (inactive),0.993 (inactive)
CC1(C)C(C=C(Cl)Cl)[C@@H]1C(=O)O[C@@H](C#N)c1ccc(F)c(Oc2ccccc2)c1 (stereo not given in full),0.916 (inactive),1 (inactive)
CC(Cl)(Cl)C(=O)O,1.01 (inactive),1.01 (inactive)
COC(=O)c1ccccc1S(=O)(=O)NC(=O)Nc1nc(C)nc(OC)n1,0.978 (inactive),0.935 (inactive)
O=C(O)CNCP(=O)(O)O,0.966 (inactive),1.03 (inactive)
CP(=O)(O)CCC(N)C(=O)[O-].[NH4+] (stereo not given),1.06 (inactive),1.01 (inactive)
CC1(C)[C@H](/C=C(\Cl)C(F)(F)F)[C@@H]1C(=O)O[C@@H](C#N)c1cccc(Oc2ccccc2)c1,0.919 (inactive),0.957 (inactive)
CCC(C)(NC(=O)c1cc(Cl)c(C)c(Cl)c1)C(=O)CCl (stereo not given),0.964 (inactive),0.945 (inactive)
CNC(=O)Oc1ccccc1OC(CCl)OC (stereo not given),0.961 (inactive),0.996 (inactive)
CON(C)C(=O)Nc1ccc(Br)cc1,1.06 (inactive),0.999 (inactive)
Nc1nc(N)nc(NC2CC2)n1,0.97 (inactive),0.981 (inactive)
O=C1C2(Cl)C3(Cl)C4(Cl)C(Cl)(Cl)C5(Cl)C3(Cl)C1(Cl)C5(Cl)C24Cl (stereo not given),0.0478 (active),0.0301 (active)
